PubChem BioAssay AID485347 (National Center for Advancing Translational Sciences (NCATS), 2010)
The campaign covered roughly 340,000 compounds. About 1,200 (0.35%) were called active.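 The calls were made as follows: active = potentiation over 3 SD above the plate norm (cut at about 30% in these data); inactive = the rest.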 What follows is part of a selection rich in actives, with near analogues and random picks from the rest.

target: D(2) dopamine receptor (Homo sapiens) (UniProt P14416); assay: HTS Assay for Positive Allosteric Modulators of the Human D2 Dopamine Receptor: Primary Screen for Potentiators; conditions: HEK293 T-REx D2, calcium flux, EC20 dopamine potentiation; at 10 µM; active compounds read high; also: 0% is about no effect
In short: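 Cells plated with tetracycline inducer and held overnight at 30 C; calcium dye loaded 30–90 min at room temperature; baseline taken, compound added and read 180 s; EC20 dopamine then added and read 180 s.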

D(2) dopamine receptor (Homo sapiens), sequence (P14416 whole entry, looked up): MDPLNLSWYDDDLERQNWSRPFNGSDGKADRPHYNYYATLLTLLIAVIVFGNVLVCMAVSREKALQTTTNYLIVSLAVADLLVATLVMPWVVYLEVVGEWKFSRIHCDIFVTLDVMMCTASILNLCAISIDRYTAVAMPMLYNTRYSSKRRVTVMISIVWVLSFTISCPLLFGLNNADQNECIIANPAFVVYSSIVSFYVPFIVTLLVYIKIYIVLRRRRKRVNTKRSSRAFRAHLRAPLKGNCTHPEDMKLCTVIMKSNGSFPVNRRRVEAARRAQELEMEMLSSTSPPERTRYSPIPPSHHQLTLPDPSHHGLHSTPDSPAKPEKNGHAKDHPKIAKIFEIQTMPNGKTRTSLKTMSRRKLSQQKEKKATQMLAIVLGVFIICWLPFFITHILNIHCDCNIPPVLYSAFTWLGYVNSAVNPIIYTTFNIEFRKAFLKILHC

SMILES | potentiation
O=C(CCNS(=O)(=O)c1ccccc1)NCCCc1ccccc1 | -12.4% (inactive)
Cn1c(=O)[nH]c(=O)c2c1nc(N1CCN(C(c3ccccc3)c3ccccc3)CC1)n2CCO | 3.98% (inactive)
CCOc1ccc(NC(=S)N2CCC(N(C)CC3CCCO3)CC2)cc1 (configuration not stated) | -4.46% (inactive)
CCc1ccc(NC(=O)c2nn(-c3ccc(C)cc3)c(=O)n(C)c2=O)cc1 | 11.1% (inactive)
CC(C)CCC(C)NC(=O)c1ccc2nccnc2c1 (configuration not stated) | 36.8% (active)
CN(Cc1ccccc1)S(=O)(=O)c1ccc(F)c(C(=O)Nc2cccc(Cl)c2Cl)c1 | -2.84% (inactive)
CCC(C)n1[nH]c(=O)c2c(C)cc(C)nc21 (configuration not stated) | 1.22% (inactive)
COc1cccc(-n2cc(C(=O)NCc3cccc(Cl)c3)c3ccccc3c2=O)c1 | 3.92% (inactive)
CCOc1ccccc1C1CC(c2ccccc2)Nc2nc(N)nn21 (configuration not stated) | 14.5% (inactive)
Cc1cc(C)n(S(=O)(=O)c2cccc([N+](=O)[O-])c2)n1 | 2.11% (inactive)
Cc1ccccc1CNC(=O)CCc1cn(Cc2ccccc2C)c2ccccc12 | -1.4% (inactive)
CCOC(=O)c1ccc(N2C(=O)c3n[nH]c(-c4ccco4)c3C2c2ccc(O)cc2)cc1 (configuration not stated) | -20% (inactive)
CCc1ccc(C2C(C(=O)Nc3ccccc3)=C(C)Nc3c(C(=O)Nc4ccc(C)cc4)cnn32)cc1 (configuration not stated) | 4.34% (inactive)
COc1cc(Cl)c(C)cc1NC(=O)CN1CCCCCC1 | -1.62% (inactive)
Cc1ccc(-c2cn(S(=O)(=O)c3cccc([N+](=O)[O-])c3)nc2N)cc1 | 30.3% (active)
Clc1ccc(C2CC(c3cccs3)n3ncnc3N2)cc1Cl (configuration not stated) | -0.578% (inactive)
CC(=O)NS(=O)(=O)c1ccccc1 | 10.6% (inactive)
O=C(COc1ccc(Cl)cc1)N1CCN(c2cccc(C(F)(F)F)c2)CC1 | 35.5% (active)
O=C1/C(=C/c2cccs2)CCc2ccccc21 | 1.15% (inactive)
CC1=NCCN1S(=O)(=O)c1cccc([N+](=O)[O-])c1 | 12.8% (inactive)
CCc1ccc(NC(=O)CCNS(=O)(=O)c2cccs2)cc1 | 13.5% (inactive)
COc1ccccc1N1CCN(c2ncnc3sc(C)c(-c4ccccc4)c23)CC1 | 37.8% (active)
Cc1ccc(SCCSc2ncccn2)cc1 | -3.01% (inactive)
Cc1cc(C)nc(SC(C)C(=O)N/N=C/c2cccs2)n1 (configuration not stated) | 12.3% (inactive)

SMILES | potentiation
CN(c1ccc(C(=O)NCCC2=CCCCC2)cc1)S(C)(=O)=O | -10.3% (inactive)
COc1ccc(-c2cc(C(=O)N3CCN(c4ccc(F)cc4)CC3)no2)cc1 | -8.77% (inactive)
O=C(NCc1ccccn1)c1c(O)c2c([nH]c1=O)CCCC2 | 4.39% (inactive)
C=CCn1cc(-c2cccc(C(F)(F)F)c2)cc(C#N)c1=O | -3% (inactive)
Cc1c(C)c2ccc(OCC(=O)N3CCN(c4cccc(Cl)c4)CC3)cc2oc1=O | -6.58% (inactive)
COc1cccc(C(c2c(O)cc(C)n(Cc3ccco3)c2=O)N2CCN(c3ccccc3)CC2)c1 (configuration not stated) | -2.97% (inactive)
Cc1ccc2nc(COc3cccc(NC(=O)Nc4ccc(C)c(Cl)c4)c3)cc(=O)n2c1 | -1.63% (inactive)
CCS(=O)(=O)N1CCc2cc(C(=O)N3CCN(c4ccccc4OC)CC3)ccc21 | 3.69% (inactive)
CCOc1ccc(-n2c(SCC(=O)NCc3ccccc3)nc3n[nH]c(C)c3c2=N)cc1 | -3.4% (inactive)
CC(C)c1ccc(NC(=O)NC2CCCCC2)cc1 | 4% (inactive)
Cc1c(Cl)cccc1NC(=O)Nc1ccc(C(=O)N2CCCC2)cc1 | -6.53% (inactive)
Cc1[nH]c2ccccc2c1C(=O)COC(=O)c1c(-c2ccccc2)noc1C | 8.38% (inactive)
CCC(C)n1[nH]c(=O)cc1N (configuration not stated) | 2.87% (inactive)
COc1cccc(NC(=O)C2c3cc(OC)c(OC)cc3C(=O)N(C)C2c2cccnc2)c1 (configuration not stated) | 30.1% (active)
Cc1ccc(SCC2=NNC(=O)C2)cc1 | 31.9% (active)
CC1=CC(C)(C)NC(=S)N1NC(=O)c1ccccc1Cl | 35.1% (active)
COc1ccc(-c2nc(S(=O)(=O)c3ccccc3)c(N3CCCCC3)o2)cc1 | -5.46% (inactive)
CCN(CC(=O)Nc1ccccc1OC)C(=O)Cn1cnc2ccccc2c1=O | 11.8% (inactive)
CCCSc1ncc(Cl)c(C(=O)Nc2c(C(=O)Nc3ccccc3)oc3ccccc23)n1 | 9.52% (inactive)
CCOC(=O)c1oc2ccc(S(=O)(=O)n3nc(-c4ccccc4OC)cc3N)cc2c1C | -0.8% (inactive)
CCc1ccc(CNC(=O)c2ccc(CS(=O)c3ccc(Br)cc3)o2)cc1 (configuration not stated) | 3.07% (inactive)
COC(=O)c1ccc(OC)c(Cn2c(=O)n(Cc3ccccc3)c(=O)c3c2c2cc(OC)ccc2n3C)c1 | -2.94% (inactive)
CCOC(=O)C1CCN(c2ncnc3c2c(-c2ccccc2)cn3-c2cccc(C)c2)CC1 | -2.84% (inactive)
C[N+](C)(C)CCNC(=O)c1c(O)c2c([nH]c1=O)CCCC2 | 13.8% (inactive)

SMILES | potentiation
Cc1cccc(N2CCN(C(=O)CN(C)S(=O)(=O)c3ccc4c(c3)CCC(=O)N4)CC2)c1C | -3.34% (inactive)
CCc1nnc(NC(=O)c2c(O)c3c([nH]c2=O)CCCC3)s1 | 55.5% (active)
Nc1nc(Nc2ccccc2F)nc(NC2CCCCC2)c1[N+](=O)[O-] | 6.13% (inactive)
Cc1sc(C2C(C#N)=C(N)N(c3cccc(Cl)c3)C3=C2C(=O)CCC3)cc1CN1CCOCC1 (configuration not stated) | -0.593% (inactive)
N#Cc1ccc(-c2cccs2)nc1SCc1ccc(Br)cc1 | -0.921% (inactive)
O=C(CCNC(=O)c1ccc(Br)cc1)NCCCc1ccccc1 | 33% (active)
COc1ccccc1CNCc1ccc(C(=O)O)s1 | 6.15% (inactive)
O=C(CC1(O)C(=O)N(CN2CCOCC2)c2ccccc21)c1ccccc1 (configuration not stated) | -7.42% (inactive)
O=C(Nc1ccc(S(=O)(=O)N2CCCCCC2)cc1)c1c(F)cccc1F | 2.54% (inactive)
CC1CC(C)CN(CCCNC(=O)c2csc3c2CCCCC3)C1 (configuration not stated) | 30.4% (active)
Cc1c(NC(=O)CSc2nnc(-c3cccnc3)n2N)c(=O)n(-c2ccccc2)n1C | 73.3% (active)
NC(=O)CSc1nc2c(oc3ccccc32)c(=O)n1Cc1ccccc1 | 4.88% (inactive)
CCCC(C)n1[nH]c(=O)c2c(C)cc(C)nc21 (configuration not stated) | 33% (active)
O=C(NCCCN1CCCC1=O)c1ccc(S(=O)(=O)Nc2ccccc2)cc1 | 3.61% (inactive)
Cn1c(=O)[nH]c(=O)c2c1nc(N1CCCCCC1)n2CC(=O)c1ccccc1 | -3.5% (inactive)
FC(F)Oc1ccccc1C1CC(c2ccc(Br)s2)Nc2ncnn21 (configuration not stated) | 31.8% (active)
COc1cccc(C(=O)c2sc3nc(-c4ccccc4)cc(C(F)(F)F)c3c2N)c1 | -10.4% (inactive)
CCN(C(=O)c1sc2cc(OC)ccc2c1Cl)c1ccccc1 | -5.49% (inactive)
O=C(CCS(=O)(=O)c1ccccc1)N(Cc1cccnc1)c1nc2c(F)cccc2s1 | -2.05% (inactive)
Cc1cc(C)cc(OCC(=O)Nc2c(C(=O)c3ccccc3)oc3ccccc23)c1 | -6.36% (inactive)
CCCCNC(=O)c1cc(-c2ccc(Cl)c(Cl)c2)on1 | -3.44% (inactive)
COc1ccc(CNC(=O)C2CC(c3ccc(C(F)(F)F)cc3)=NO2)cc1 (configuration not stated) | 11.9% (inactive)
Cc1cc(F)ccc1NS(=O)(=O)c1ccc(-n2cccn2)cc1 | -0.96% (inactive)
CCN(CC(=O)Nc1ccccc1OC)C(=O)CC1CC2CCC1C2 (configuration not stated) | 5.39% (inactive)
